From PubChem BioAssay

Experiments:
PEG-3 [1] = target: PEG-3 (UniProt Q6IN02); assay: Peg3 promoter luciferase inhibitors, potency, dose response, cell-based, HeLa, CREF/GAPDH counter-screen panel (AID 624167); conditions: CREF/GAPDH counter-screens; HeLa PEG-Prom luciferase reporter, overnight, run 1, dose range 1, at 100 µM (top of the series) unless noted
PEG-3 [2] = target: PEG-3 (UniProt Q6IN02); assay: as above; conditions: CREF/GAPDH counter-screens; HeLa PEG-Prom luciferase reporter, overnight, run 2, dose range 1, at 100 µM (top of the series) unless noted
Rat fibroblasts (CREF) [3] = assay: as above; conditions: CREF/GAPDH counter-screens; run 1, dose range 1, at 100 µM (top of the series)
Rat fibroblasts (CREF) [4] = assay: as above; conditions: CREF/GAPDH counter-screens; run 2, dose range 1, at 100 µM (top of the series)
[5] = target: Tumor necrosis factor receptor superfamily member 10B (Homo sapiens) (UniProt O14763); assay: caspase-8 TRAIL sensitization, hit retest, confirmation, cell-based, NB7+caspase-8, with/without TRAIL, luminescence panel (AID 651596); conditions: NB7 neuroblastoma + caspase-8, TRAIL sensitization, luminescence viability, with TRAIL, mean of runs, at 10 µM, stronger effect = higher value
[6] = as above; conditions: NB7 neuroblastoma + caspase-8, without TRAIL, luminescence viability, without TRAIL, mean of runs, at 10 µM
[7] = inhibitors of PAF-induced NFkB signaling in CF airway cells, dose response, cell-based, uHTS hits, panel, cytotoxicity readout (AID 624344); conditions: CF bronchial epithelial cells, PAF-induced NFkB reporter inhibition, with PAF, run 1; at 79 µM (top of the series) unless noted
[8] = as above; conditions: CF bronchial epithelial cells, PAF-induced NFkB reporter inhibition, with PAF, run 2; at 79 µM (top of the series) unless noted

Sequence of Tumor necrosis factor receptor superfamily member 10B (Homo sapiens) (O14763 whole entry, looked up): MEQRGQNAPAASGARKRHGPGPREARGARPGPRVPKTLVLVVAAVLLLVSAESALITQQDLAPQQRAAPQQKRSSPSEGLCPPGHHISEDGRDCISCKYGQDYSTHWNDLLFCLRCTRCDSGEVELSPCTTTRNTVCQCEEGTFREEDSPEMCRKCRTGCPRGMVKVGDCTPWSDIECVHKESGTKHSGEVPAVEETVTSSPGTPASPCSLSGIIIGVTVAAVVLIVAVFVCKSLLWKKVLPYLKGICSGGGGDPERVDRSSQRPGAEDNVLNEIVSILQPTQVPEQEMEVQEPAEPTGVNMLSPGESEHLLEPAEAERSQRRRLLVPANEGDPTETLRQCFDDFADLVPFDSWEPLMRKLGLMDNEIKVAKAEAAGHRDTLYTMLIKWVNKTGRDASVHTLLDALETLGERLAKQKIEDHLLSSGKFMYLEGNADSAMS
Sequence of PEG-3 (Q6IN02 whole entry, looked up): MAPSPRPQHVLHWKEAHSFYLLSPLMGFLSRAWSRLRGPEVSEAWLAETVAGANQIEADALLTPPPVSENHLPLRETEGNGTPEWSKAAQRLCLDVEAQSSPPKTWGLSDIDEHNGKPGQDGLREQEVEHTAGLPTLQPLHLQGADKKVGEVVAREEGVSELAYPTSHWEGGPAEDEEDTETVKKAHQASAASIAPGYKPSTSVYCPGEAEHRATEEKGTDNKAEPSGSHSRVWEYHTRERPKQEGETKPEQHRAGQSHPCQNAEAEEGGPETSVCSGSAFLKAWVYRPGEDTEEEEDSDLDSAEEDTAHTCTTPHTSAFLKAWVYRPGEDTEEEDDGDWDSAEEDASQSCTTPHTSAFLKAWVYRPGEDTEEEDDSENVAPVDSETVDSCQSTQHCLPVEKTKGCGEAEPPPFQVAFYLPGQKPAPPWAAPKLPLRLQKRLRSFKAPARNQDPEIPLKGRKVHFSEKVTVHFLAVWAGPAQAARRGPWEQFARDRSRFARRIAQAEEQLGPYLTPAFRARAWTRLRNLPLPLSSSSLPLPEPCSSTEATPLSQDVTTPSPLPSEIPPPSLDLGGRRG

| Compound | inhibition (PEG-3 [1]) [%] | inhibition (PEG-3 [2]) [%] | inhibition (Rat fibroblasts (CREF) [3]) [%] | inhibition (Rat fibroblasts (CREF) [4]) [%] | activity [5] [%] | activity [6] [%] | inhibition [7] [%] | inhibition [8] [%] |
| --- | --- | --- | --- | --- | --- | --- | --- | --- |
| CC(=O)n1cc(N(C(=O)CCl)c2ccc(C)cc2)c2ccccc21 | 102 | 99 | 99.7 | 95.3 | 99.6 | 99.7 |  |  |
| COc1ccc(/C=N/Nc2nncc3ccccc23)cc1 | 92.6 | 95.4 | 97.8 | 98.9 | 97.3 | 97 |  |  |
| CN(C)c1ccc(Nc2nc(N)c3ccccc3n2)cc1 | 97.9 | 99.2 | 97.2 | 98 | 95.9 | 95.8 |  |  |
| C=C1CC(COc2ccc3c(C)c(Cl)c(=O)oc3c2)(c2ccccc2)OC1=O (stereo not drawn) | 99.6 | 101 | 98.2 | 98 | 97.8 | 99 |  |  |
| Clc1cccc(-c2nc(-c3ccccn3)no2)c1 | 89.2 | 92.5 | 96.4 | 94.4 | 84.3 | 82.3 |  |  |
| C=C1CC2(OC1=O)c1ccccc1CCc1ccccc12 | 102 | 101 | 95.7 | 97.7 | 97.2 | 99.3 |  |  |
| COc1ccc(OCc2cccc(C(=O)O)c2)cc1 | 98.7 | 102 | 90.9 | 89.6 | 62.9 | 55.2 |  |  |
| CC(C)(C)C(=O)Nc1ccc(NC(=O)c2ccco2)nc1 | 102 | 101 | 100 | 100 | 98.7 | 98.5 |  |  |
| Cc1ccc(C(=O)Nc2ncc([N+](=O)[O-])s2)cc1 | 91.3 | 96.1 | 85.9 | 88.8 | 68 | 62.8 |  |  |
| COc1ccc(N(C(=O)CCl)C(C(=O)NC2CCCCC2)c2cccnc2)cc1 (stereo not drawn) | 99.1 | 102 | 97.1 | 94.1 | 99.5 | 98.7 |  |  |
| COc1cc(SC)ccc1C(=O)Nc1nc2ccccc2[nH]1 | 99.2 | 101 | 96.9 | 97.9 | 99 | 99 |  |  |
| O=C1c2cccc3cc([N+](=O)[O-])cc(c23)C(=O)N1CCN1CCCC1 | 102 | 99.1 | 80.3 | 83 | 41.1 | 67.3 |  |  |
| Cc1cc(C(=O)COC(=O)c2ccccc2O)c(C)n1Cc1cccs1 | 88.8 | 94.8 | 94.6 | 87.5 | 95.7 | 95.5 |  |  |
| Cc1ccc(-c2nc(-c3ccccn3)no2)cc1 | 99.3 | 96 | 100 | 99.7 | 96.8 | 96.3 |  |  |
| O=C(N/N=C/c1cccs1)c1n[nH]c2c1CCCC2 | 99.5 | 94.8 | 96.4 | 96.8 | 81 | 84.2 |  |  |
| CCOc1ccc(-c2ccc(SC)nn2)cc1 | 95 | 92.5 | 97.5 | 98.9 | 95.2 | 95.1 |  |  |
| O=C(Cn1ncc(Cl)c(Cl)c1=O)N1CCc2ccccc21 | 99.5 | 98.6 | 96.2 | 95.5 | 99.5 | 99.6 |  |  |

| Compound | inhibition (PEG-3 [1]) [%] | inhibition (PEG-3 [2]) [%] | inhibition (Rat fibroblasts (CREF) [3]) [%] | inhibition (Rat fibroblasts (CREF) [4]) [%] | activity [5] [%] | activity [6] [%] | inhibition [7] [%] | inhibition [8] [%] |
| --- | --- | --- | --- | --- | --- | --- | --- | --- |
| c1cc2c(cc1C1=NNC(=NC3CC3)SC1)OCCO2 | 98.9 | 99 | 99.2 | 91.3 | 93.3 | 90.9 |  |  |
| Cc1ccccc1-c1nc(-c2ccccn2)no1 | 96.7 | 92 | 99.5 | 99.3 | 88.8 | 86.8 |  |  |
| COc1cccc(CN(C)C(=O)C(CCSC)NS(=O)(=O)c2ccc3c(c2)OCCO3)c1OC (stereo not drawn) | 73.9 | 99.1 |  |  |  |  | 110 | 106 |
| COc1ccc(Nc2nc(-c3ccccc3)nc3ccccc23)cc1S(=O)(=O)N1CCOCC1 | 61.7 | 59.1 |  |  | 33 | 25.6 | 97.7 | 106 |
| Nc1nc(CCl)nc(Nc2cccc3ccccc23)n1 | 102 | 100 |  |  | 99.8 | 98.7 |  |  |
| Cc1ccc(-n2cc(-c3ccccc3)c3c(N4CCOCC4)ncnc32)cc1 | 101 | 102 |  |  |  |  | 107 | 101 |
| COc1cccc(-c2nnc3n2N=C(C(C)(C)C)CS3)c1 | 98.1 | 99 |  |  |  |  | 105 | 114 |
| CCOC(=O)Cc1csc(NC(=S)NC(=O)c2ccc(Cl)cc2)n1 | 77.7 | 73.4 | 88 | 86.8 | 65.1 | 63.8 |  |  |
| O=S(=O)(Nc1cccc2cccnc12)c1ccccc1 | 81.7 | 97.7 |  |  |  |  | 102 | 109 |
| CS(=O)(=O)c1ccc2nc(NC(=O)CCS(=O)(=O)c3ccccc3)sc2c1 | 85 | 92.7 |  |  |  |  | 98.1 | 97.7 |
| Cc1cc2sc3ccc(C#CC4(O)CCCCC4)cc3c(=O)c2cc1C | 84.2 | 93.8 |  |  | 91.2 | 90.1 |  |  |
| COC(=O)c1c(NC(=O)c2ccc([N+](=O)[O-])o2)sc2c1CCN(C(C)C)C2 | 95 | 99.1 |  |  | 46.9 | 88.7 |  |  |
| CC1(C)Oc2cc3oc(-c4cc(O)cc(O)c4)cc3cc2CC1O (stereo not drawn) | 93.6 | 94.6 |  |  | 81.8 | 75.9 |  |  |
| CCCCCCCCCCCCCCC(O)C[N+](C)(CCO)CCO (stereo not drawn) | 94.8 | 101 |  |  | 94.9 | 96.5 | 95.6 | 96.1 |
| CC(/C=C/c1ccccc1)=N/NC(=O)c1cc([N+](=O)[O-])cc([N+](=O)[O-])c1 | 94.6 | 86.3 | 47.1 |  | 21.2 | 30.8 |  |  |
| O=C(CCl)Nc1cccc(-c2cnc3ccccc3n2)c1 | 101 | 98.6 |  |  | 99.3 | 99.2 |  |  |
| O=c1c(Cl)c(N2CCCCC2)cnn1-c1nc2ccccc2[nH]1 | 96.7 | 95 | 100 | 100 | 96.4 | 96.5 |  |  |
